Measured values from the antibiotic and cytotoxicity screens of Wong et al. (2023).
In all, about 39,000 compounds went through this assay and about 500 (1.3%) were called active. The full list was thinned out, with actives kept by preference.

These compounds were tested on S. aureus RN4220 (assay: growth inhibition call (relative growth <= 0.2)). Conditions: 50 µM.

Structure (SMILES) | growth inhibition call
C[C@@H]1CCCCO[C@H](CN(C)C(=O)NC2CCCCC2)[C@H](C)CN([C@@H](C)CO)C(=O)c2cc(NC(=O)Nc3ccc4c(c3)OCO4)ccc2O1 | inactive
C[C@H]1CN([C@@H](C)CO)C(=O)c2cccc(NC(=O)CCCCCC(=O)Nc3ccccc3N)c2O[C@H]1CN(C)C(=O)Nc1cccc2ccccc12 | inactive
C[C@H](CO)N1C[C@H](C)[C@@H](CN(C)CC2CC2)Oc2ccc(NS(=O)(=O)c3cccs3)cc2C1=O | inactive
C[C@@H](OC[C@@]1(c2ccccc2)CC[C@]2(CCC(=O)N2)CN1)c1cc(C(F)(F)F)cc(C(F)(F)F)c1 | active
CC(=O)OC1CC(OC(C)=O)C2(C)C(CC(OC(C)=O)C3(C)C4=CC(=O)OC(c5ccoc5)C4(C)CCC32)C1(C)C (stereo not drawn) | inactive
COc1ccc(CNC(=O)C[C@@H]2C[C@H]3c4cc(NC(=O)NC5CCCC5)ccc4O[C@H]3[C@@H](CO)O2)cc1 | inactive
O=C(C[C@@H]1C[C@@H]2c3cc(NS(=O)(=O)c4ccc(F)cc4)ccc3O[C@@H]2[C@H](CO)O1)NCc1cccc(F)c1 | inactive
Cc1ccc(OCc2ccc(Cl)cc2)c(C(C)(C)C)c1 | inactive
COc1ccc(NC(=O)Nc2ccc3c(c2)C(=O)N([C@H](C)CO)C[C@H](C)[C@@H](CN(C)C(=O)c2ccccc2)OCCCC[C@H](C)O3)cc1 | inactive
O=C(/C=c1/nc2c([nH]c1=O)=NON2)c1ccccc1 | active
CO[C@H](CN(C)S(=O)(=O)c1ccc(Cl)cc1)[C@@H](C)CN([C@H](C)CO)S(=O)(=O)c1cccc(Cl)c1 | inactive
O=C(c1cccnc1)N1C[C@H]2[C@@H](c3ccccc31)[C@H](CO)N2C(=O)CN1CCOCC1 | inactive
COC1C=COC2(C)Oc3c(C)c(O)c4c(O)c(c(C=NN5CCN(C6CCCC6)CC5)c(O)c4c3C2=O)NC(=O)C(C)=CC=CC(C)C(O)C(C)C(O)C(C)C(OC(C)=O)C1C (stereo not drawn) | inactive
O=C1NCc2ccccc21 | inactive
C[C@@H]1CN([C@@H](C)CO)C(=O)c2cc(NS(=O)(=O)c3ccccc3)ccc2O[C@@H](C)CCCCO[C@@H]1CN(C)Cc1ccc2c(c1)OCO2 | inactive
Cc1noc(C)c1NC(=O)Nc1ccc2c(c1)CC(=O)N([C@H](C)CO)C[C@H](C)[C@H](CN(C)Cc1ccc(Cl)c(Cl)c1)O2 | inactive
CN(C)CCC=C1c2ccccc2COc2ccccc21.Cl | inactive
O=C(NO)c1cn(CC(=O)N2CCC3(CC2)C(=O)NCN3c2ccccc2)nn1 | inactive
C[C@@H]1CN([C@H](C)CO)C(=O)c2cc(/C=C/c3ccccc3)cnc2O[C@@H]1CN(C)C(=O)C1CCOCC1 | inactive
Cc1noc(C)c1NC(=O)Nc1ccc2c(c1)C(=O)N([C@H](C)CO)C[C@@H](C)[C@@H](CN(C)C(=O)C1CCCCC1)OCCCC[C@@H](C)O2 | inactive
Cc1ccc(S(=O)(=O)N(C)C[C@H]2Oc3ccc(NS(=O)(=O)c4ccccc4)cc3C(=O)N([C@@H](C)CO)C[C@H]2C)cc1 | inactive

Structure (SMILES) | growth inhibition call
C[C@@H]1CCCCO[C@H](CN(C)C(=O)Nc2cccc3ccccc23)[C@@H](C)CN([C@@H](C)CO)C(=O)c2cc(NC(=O)Nc3ccc(F)cc3)ccc2O1 | inactive
COC1CC(OC2C(C)=CCC3CC(CC4(CCC(C)C(C5CCCCC5)O4)O3)OC(=O)C3C=C(C)C(=NO)C4OCC(=CC=CC2C)C34O)OC(C)C1O (stereo not drawn) | inactive
CN1CCN(c2c(F)cc3c(=O)c(C(=O)O)cn4c3c2SCC4)CC1 | active
COCC#Cc1cnc2c(c1)C(=O)N([C@H](C)CO)C[C@H](C)[C@@H](CN(C)S(=O)(=O)c1cn(C)cn1)O2 | inactive
CC(C)[C@@H](CS(=O)(=O)C(C)C)N1C(=O)[C@@](C)(CC(=O)O)C[C@H](c2cccc(Cl)c2)[C@H]1c1ccc(Cl)cc1 | inactive
Cn1cnc(CCNC(=O)C[C@H]2CC[C@@H]3[C@H](COC[C@@H](O)CN3C(=O)Nc3ccc(Cl)cc3)O2)c1 | inactive
C[C@H]1CN([C@@H](C)CO)C(=O)c2cc(NC(=O)C3CCCCC3)ccc2O[C@H]1CN(C)Cc1ccc(Cl)c(Cl)c1 | inactive
CC[C@H]1OC(=O)C[C@@H](O)[C@H](C)[C@@H](O[C@@H]2O[C@H](C)C[C@H](N(C)C)[C@H]2O)[C@@H](CC=O)C[C@@H](C)C(=O)/C=C/[C@]2(C)O[C@H]2[C@@H]1C | active
CO/N=C1\CN(c2nc3c(cc2F)c(=O)c(C(=O)O)cn3C2CC2)C[C@@H]1CN | active
COc1cc(Cc2cc3c(c(CCc4ccccc4)n2)[Si](C(C)C)(C(C)C)OC3)cc(OC)c1OC | inactive
COc1c(C)cc(-c2cc3c(c(-c4ccccc4)n2)[Si](C(C)C)(C(C)C)O[C@H]3c2ccccc2)cc1C | inactive
CO[C@@H]1CN(C)C(=O)c2ccc(NS(=O)(=O)CC(F)(F)F)cc2OC[C@H](C)N(Cc2nccs2)C[C@H]1C | inactive
COc1ccc(S(=O)(=O)Nc2ccc3c(c2)C(=O)N([C@H](C)CO)C[C@H](C)[C@@H](CN(C)C(=O)CCC(F)(F)F)OCCCC[C@@H](C)O3)cc1 | inactive
C[C@@H]1CN([C@@H](C)CO)C(=O)c2cc(NC(=O)NC3CCCCC3)ccc2O[C@@H](C)CCCCO[C@H]1CN(C)S(=O)(=O)c1ccccc1 | inactive
O=c1cc(-c2ccccc2O)oc2cc(O)ccc12 | inactive
O=P(O)(O)CN(CCN(CP(=O)(O)O)CP(=O)(O)O)CP(=O)(O)O | inactive
Cc1ccc(S(=O)(=O)Nc2ccc3c(c2)C(=O)N([C@@H](C)CO)C[C@@H](C)[C@H](CN(C)S(=O)(=O)c2ccc(C)cc2)OCCCC[C@H](C)O3)cc1 | inactive
O=C(C[C@H]1C[C@@H]2c3cc(NS(=O)(=O)c4ccc(F)cc4)ccc3O[C@@H]2[C@H](CO)O1)NCc1cccc(F)c1 | inactive
COc1cccc2c1C(=O)c1c(O)c3c(c(O)c1C2=O)CC(O)(C(=O)CO)CC3OC1CC(N)C(O)C(C)O1 (stereo not drawn) [listing 2 of 2 here] | inactive
COc1cccc2c1C(=O)c1c(O)c3c(c(O)c1C2=O)CC(O)(C(=O)CO)CC3OC1CC(N)C(O)C(C)O1 (stereo not drawn) [listing 1 of 2 here] | inactive
C[C@@H]1CN([C@@H](C)CO)C(=O)c2cc(NC(=O)Cc3ccccc3)ccc2O[C@@H](C)CCCCO[C@H]1CN(C)C(=O)Nc1cccc2ccccc12 | inactive

Structure (SMILES) | growth inhibition call
COc1ccc(C[C@H](N)C(=O)N[C@H]2[C@@H](O)[C@H](n3cnc4c(N(C)C)ncnc43)O[C@@H]2CO)cc1 | active
COc1ccc(S(=O)(=O)N(C)C[C@@H]2OCCCC[C@@H](C)Oc3ccc(NC(=O)NC4CCCCC4)cc3C(=O)N([C@H](C)CO)C[C@H]2C)cc1 | inactive
C/C=C/C1=C(C(=O)O)N2C(=O)[C@@H](NC(=O)[C@H](N)c3ccc(O)cc3)[C@H]2SC1 | active
C[C@H](CO)N1C[C@H](C)[C@H](CN(C)Cc2ccc(C(=O)Nc3ccccc3N)cc2)Oc2ccc(NC(=O)Nc3ccc(C(F)(F)F)cc3)cc2CC1=O | inactive
NCc1cc2ccccc2s1 | inactive
O=C1OC(c2cc(I)c(O)c(I)c2)(c2cc(I)c(O)c(I)c2)c2ccccc21 | inactive
C[C@H](CO)N1C[C@H](C)[C@H](CN(C)Cc2cccc(F)c2)Oc2cc(C#CC3CC3)ccc2S1(=O)=O | inactive
COc1ccc(C(C)C(=O)c2ccc(O)cc2O)cc1 (stereo not drawn) | active
COc1ccc(Cc2cnc(N)nc2N)cc1OC | active
Nc1ccc(-n2cc(CCC(=O)NO)nn2)cc1 | inactive
Cc1ccc(S(=O)(=O)N(C)C[C@@H]2Oc3ccc(NC(=O)Nc4cccc5ccccc45)cc3C(=O)N([C@@H](C)CO)C[C@H]2C)cc1 | inactive
CCCN(C)C[C@@H]1OCCCC[C@@H](C)Oc2ccc(NC(=O)c3ccccc3)cc2C(=O)N([C@H](C)CO)C[C@@H]1C | inactive
COc1ccc(NC(=O)N2CCCCN3[C@H](CN(C)C(C)=O)[C@H](c4ccc(C#Cc5ccccc5)cc4)[C@@H]3C2)cc1 | inactive
C[C@@H]1CCCCO[C@@H](CN(C)C(=O)Nc2ccc(C(F)(F)F)cc2)[C@H](C)CN([C@@H](C)CO)C(=O)c2cc(NS(=O)(=O)c3cn(C)cn3)ccc2O1 | active
C[C@H]1CN([C@@H](C)CO)C(=O)CCCn2cc(nn2)CO[C@@H]1CN(C)C(=O)Nc1cccc(C(F)(F)F)c1 | inactive
COC1(NC(=O)C(C(=O)[O-])c2ccc(O)cc2)C(=O)N2C(C(=O)[O-])=C(CSc3nnnn3C)COC21.[Na+].[Na+] (stereo not drawn) | active
Cc1c[nH]c2ccccc12 | inactive
COc1ccc(NC(=O)Nc2cccc3c2O[C@H](CN(C)C(=O)Nc2ccc(C(F)(F)F)cc2)[C@@H](C)CN([C@@H](C)CO)C3=O)cc1 | inactive
Cc1cc(C)cc(C(=O)N(C)[C@H](Cc2ccc(-c3ccccc3)cc2)C(=O)N[C@@H](Cc2c[nH]c3ccccc23)C(=O)O)c1 | active
C[C@@H]1CCCCO[C@@H](CN(C)C(=O)C2CCCCC2)[C@@H](C)CN([C@@H](C)CO)C(=O)c2cc(NC(=O)Nc3ccc(C(F)(F)F)cc3)ccc2O1 | inactive
O=C(O)CCC(=O)N1CC(=O)Nc2ccccc21 | inactive
